Results on five compounds are retold here after PubChem BioAssay.

In test [1] the test system is Plasmodium falciparum Sir2 (PF13_0152, Sir2A). In words: Plasmodium falciparum Sir2A binding compounds – biochemical, small-molecule microarray, 635 nm fluorescence, primary screen (AID 1098).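 Also: score merges spot fluorescence intensity with its signal-to-noise ratio.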 To be noted: fluorescence 635 nm, higher = more signal.
The nature of test [2]: probe aDKK1 binding to arrayed compounds – biochemical, biotinylated probe, 635/667 nm fluorescence, primary screen (AID 1099).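 Also: score merges 667nm spot fluorescence with signal to noise across triplicate slides.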 To be noted: small-molecule microarray, higher = more signal.
The nature of test [3]: probe aCHRDL2 binding to arrayed compounds – biochemical, biotinylated probe, 635/667 nm fluorescence, primary screen (AID 1100). The conditions noted are these: small-molecule microarray, higher = more signal.
A short description of test [4]: change in splice reporter luminescence, either direction, cell-based, HEK293, spliceosome inhibition project, primary screen (AID 1101).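 Also: HEK293 cells carrying a splicing-competent luciferase reporter gene; test concentration not given here.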 The conditions noted are these: HEK293 splicing luciferase reporter, 24 h, higher = more signal, called active from +8 up or from −8 down.
Test [5] has as its target Fibroblast growth factor 10 (Homo sapiens) (UniProt O15520). In words: compounds binding fibroblast growth factor 10 – biochemical, small-molecule microarray, 635 nm fluorescence, primary screen (AID 1102). To be noted: FGF10 binding, fluorescence 635 nm, higher = more signal.
Test [6] deals with glycogen synthase kinase-3 (GSK3A per assay name; protocol says GSK3B). In words: compounds binding glycogen synthase kinase-3 – biochemical, small-molecule microarray, 635 nm fluorescence, GSK3A, primary screen (AID 1103). Also: the record names both GSK3A and GSK3B. The conditions noted are these: fluorescence 635 nm, higher = more signal.
Test [7] has as its target Epidermal growth factor receptor (Homo sapiens) (UniProt P00533). In words: compounds binding epidermal growth factor receptor – biochemical, small-molecule microarray, 635 nm fluorescence, primary screen (AID 1104).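 Also: score merges 667 nm emission intensity with spot signal to noise over triplicate slides.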 To be noted: EGFR binding, higher = more signal.
For test [8], the target named is Follistatin-related protein 3 (Homo sapiens) (UniProt O95633). Briefly: compounds binding follistatin-related protein 3 – biochemical, small-molecule microarray, 635 nm fluorescence, primary screen (AID 1105).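 Also: score merges emission near 667 nm and signal to noise per printed spot across three slides.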 To be noted: FSTL3 binding, higher = more signal.
Follistatin-related protein 3 (Homo sapiens), sequence (O95633 whole entry, looked up): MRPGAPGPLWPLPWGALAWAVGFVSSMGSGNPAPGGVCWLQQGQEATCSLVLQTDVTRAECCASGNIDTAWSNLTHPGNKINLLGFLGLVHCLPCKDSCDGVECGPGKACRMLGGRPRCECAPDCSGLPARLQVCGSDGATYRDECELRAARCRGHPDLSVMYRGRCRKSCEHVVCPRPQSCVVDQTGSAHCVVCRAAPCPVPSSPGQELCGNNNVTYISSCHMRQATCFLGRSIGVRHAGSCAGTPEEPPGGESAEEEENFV
In test [9] the target is Dickkopf-related protein 1 (Homo sapiens) (UniProt O94907). In words: small molecules binding DKK1 protein – biochemical, small-molecule microarray, 635 nm fluorescence scan, primary screen (AID 1106).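 Also: score merges emission near 667 nm with signal to noise over three replicate slides.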 The conditions noted are these: higher = more signal.
Dickkopf-related protein 1 (Homo sapiens), sequence (O94907 whole entry, looked up): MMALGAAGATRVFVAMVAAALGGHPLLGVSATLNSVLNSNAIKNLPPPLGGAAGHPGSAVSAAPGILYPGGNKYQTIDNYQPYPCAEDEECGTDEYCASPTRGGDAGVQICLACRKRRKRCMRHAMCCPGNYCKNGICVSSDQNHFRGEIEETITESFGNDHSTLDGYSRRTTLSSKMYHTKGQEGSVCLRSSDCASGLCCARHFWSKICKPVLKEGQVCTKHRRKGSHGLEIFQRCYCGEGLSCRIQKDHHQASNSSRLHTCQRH
Test [10] deals with Inhibin beta A chain (activin A). Briefly: small molecules binding activin A – biochemical, small-molecule microarray, 635 nm fluorescence scan, primary screen (AID 1107).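 Also: mouse activin A protein probed at 4.33 µg/mL on printed slides; score merges bound-protein fluorescence near 667 nm with spot signal-to-noise.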 To be noted: INHBA, higher = more signal.
Test [11] deals with Human papillomavirus type 1a protein E7 (residues 44-93). In words: small molecules binding HPV E7 44-93 – biochemical, small-molecule microarray, residues 44-93, 635 nm fluorescence, primary screen (AID 1108).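 Also: E7 fragment applied at 1 µg/mL in TBST for 1 h at 4 C; score combines spot fluorescence with its signal to noise ratio.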 To be noted: fluorescence 635 nm, higher = more signal.
Test [12] is described as follows: hepatitis C replication reporter changes, two-sided – Huh7 cells, luciferase reporter, HCV replication inhibitor project, primary screen (AID 1109).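 Also: huh7 hepatoma cells harbouring a luciferase neomycin HCV replicon reporter; luciferase luminescence as measure of HCV replicon replication; test concentration not given here.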 To be noted: Huh7 HCV replicon luciferase reporter, 48 h; higher = more signal. (In general: In a reporter assay the amount or activity of a reporter protein is the signal.)
The target in test [13] is Left-right determination factor 2 (Homo sapiens) (UniProt O00292). Briefly: small molecules binding LEFTY2 protein – biochemical, small-molecule microarray, 635 nm fluorescence scan, primary screen (AID 1110). The conditions noted are these: higher = more signal.
Left-right determination factor 2 (Homo sapiens), sequence (O00292 whole entry, looked up): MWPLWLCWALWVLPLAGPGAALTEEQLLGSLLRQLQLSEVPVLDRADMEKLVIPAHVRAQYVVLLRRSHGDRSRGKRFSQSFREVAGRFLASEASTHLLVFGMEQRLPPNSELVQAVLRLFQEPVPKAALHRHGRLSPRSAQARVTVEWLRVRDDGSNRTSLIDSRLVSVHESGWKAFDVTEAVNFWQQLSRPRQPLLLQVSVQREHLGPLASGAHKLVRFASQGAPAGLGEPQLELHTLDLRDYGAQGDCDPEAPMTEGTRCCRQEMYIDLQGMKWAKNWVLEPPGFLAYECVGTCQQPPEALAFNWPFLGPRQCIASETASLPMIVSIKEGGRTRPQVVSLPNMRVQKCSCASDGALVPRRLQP
In test [14] the target is Calmodulin-1 (Homo sapiens) (UniProt P0DP23). Briefly: small molecules binding calmodulin-1 with EGTA – biochemical, small-molecule microarray, Cy5-labelled CALM1, profiling panel (AID 1111).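 Also: labelled calmodulin applied in Tris saline Tween buffer holding calcium plus EGTA and DTT.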 To be noted: Cy5-CALM1 binding fluorescence, higher = more signal.
For test [15] the target is unchanged. Briefly: small molecules binding Ca-loaded calmodulin-1 – biochemical, small-molecule microarray, Cy5-labelled CALM1, plus calcium, artefact control for SMM control-protein annotation, profiling panel (AID 1112).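 Also: score merges spot fluorescence with signal to noise from triplicate slides.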 The conditions noted are these: Cy5-CALM1 binding fluorescence, higher = more signal.
Test [16] in a line: probe aWnt5a binding to arrayed compounds – biochemical, biotinylated probe, 635/667 nm fluorescence, primary screen (AID 1113).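 Also: score merges 667 nm fluorescence intensity with signal-to-noise per printed feature.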 To be noted: small-molecule microarray, higher = more signal.
Test [17] in a line: probe aShh binding to arrayed compounds – biochemical, biotinylated probe, 635/667 nm fluorescence, primary screen (AID 1114).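 Also: probe is biotin-labelled aShh protein from a stem cell growth factor screen; measures binding of labelled protein to compounds printed on the slide; score merges feature fluorescence at 667 nm with signal-to-noise.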 To be noted: small-molecule microarray, higher = more signal.
Test [18] in a line: probe aNog binding to arrayed compounds – biochemical, biotinylated probe, 635/667 nm fluorescence, primary screen (AID 1115).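 Also: probe is biotinylated aNog protein used at 0.15 µg/mL for 1 h at 4 C; z-score combines 667 nm fluorescence of each spot with its signal to noise.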 To be noted: small-molecule microarray, higher = more signal.
Test [19] addresses Torsin-1A-interacting protein 1 (Homo sapiens) (UniProt Q5JTV8). In words: compound microarray binding of lysate hLAP1 – cell lysate, small-molecule microarray, COS7 lysate, 635/667 nm fluorescence, primary screen (AID 1116). To be noted: 635 nm fluorescence, higher = more signal.
The target of test [20] is Alpha-bungarotoxin (Bungarus multicinctus) (UniProt P60615). Briefly: compounds binding labelled alpha-BTX control protein – biochemical, small-molecule microarray, Alexa647 label, 635/667 nm fluorescence, artefact control for SMM control protein annotation, profiling panel (AID 1117). To be noted: alpha-BTX-A647 binding fluorescence, higher = more signal.
Alpha-bungarotoxin (Bungarus multicinctus), sequence (P60615 whole entry, looked up): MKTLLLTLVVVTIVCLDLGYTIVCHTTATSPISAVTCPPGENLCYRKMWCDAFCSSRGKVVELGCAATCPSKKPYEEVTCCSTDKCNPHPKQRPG

Active and inactive are the calls of the source.

Torsin-1A-interacting protein 1 (Homo sapiens), sequence (Q5JTV8 whole entry, looked up): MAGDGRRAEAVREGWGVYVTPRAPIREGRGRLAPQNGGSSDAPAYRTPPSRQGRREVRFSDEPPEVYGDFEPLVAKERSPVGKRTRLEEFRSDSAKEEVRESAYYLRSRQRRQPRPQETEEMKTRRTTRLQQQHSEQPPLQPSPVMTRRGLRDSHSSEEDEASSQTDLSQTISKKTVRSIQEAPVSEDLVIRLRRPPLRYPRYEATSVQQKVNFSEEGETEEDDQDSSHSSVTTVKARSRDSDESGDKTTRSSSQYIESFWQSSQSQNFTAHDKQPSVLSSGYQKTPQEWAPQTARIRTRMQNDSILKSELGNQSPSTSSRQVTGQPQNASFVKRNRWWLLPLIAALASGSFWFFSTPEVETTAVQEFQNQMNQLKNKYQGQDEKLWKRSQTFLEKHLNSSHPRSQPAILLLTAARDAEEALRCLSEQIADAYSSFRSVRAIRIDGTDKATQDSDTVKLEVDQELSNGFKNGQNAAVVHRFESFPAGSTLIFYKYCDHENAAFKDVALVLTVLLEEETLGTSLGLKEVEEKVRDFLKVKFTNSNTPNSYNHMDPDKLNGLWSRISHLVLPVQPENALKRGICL
Epidermal growth factor receptor (Homo sapiens), sequence (P00533 whole entry, looked up): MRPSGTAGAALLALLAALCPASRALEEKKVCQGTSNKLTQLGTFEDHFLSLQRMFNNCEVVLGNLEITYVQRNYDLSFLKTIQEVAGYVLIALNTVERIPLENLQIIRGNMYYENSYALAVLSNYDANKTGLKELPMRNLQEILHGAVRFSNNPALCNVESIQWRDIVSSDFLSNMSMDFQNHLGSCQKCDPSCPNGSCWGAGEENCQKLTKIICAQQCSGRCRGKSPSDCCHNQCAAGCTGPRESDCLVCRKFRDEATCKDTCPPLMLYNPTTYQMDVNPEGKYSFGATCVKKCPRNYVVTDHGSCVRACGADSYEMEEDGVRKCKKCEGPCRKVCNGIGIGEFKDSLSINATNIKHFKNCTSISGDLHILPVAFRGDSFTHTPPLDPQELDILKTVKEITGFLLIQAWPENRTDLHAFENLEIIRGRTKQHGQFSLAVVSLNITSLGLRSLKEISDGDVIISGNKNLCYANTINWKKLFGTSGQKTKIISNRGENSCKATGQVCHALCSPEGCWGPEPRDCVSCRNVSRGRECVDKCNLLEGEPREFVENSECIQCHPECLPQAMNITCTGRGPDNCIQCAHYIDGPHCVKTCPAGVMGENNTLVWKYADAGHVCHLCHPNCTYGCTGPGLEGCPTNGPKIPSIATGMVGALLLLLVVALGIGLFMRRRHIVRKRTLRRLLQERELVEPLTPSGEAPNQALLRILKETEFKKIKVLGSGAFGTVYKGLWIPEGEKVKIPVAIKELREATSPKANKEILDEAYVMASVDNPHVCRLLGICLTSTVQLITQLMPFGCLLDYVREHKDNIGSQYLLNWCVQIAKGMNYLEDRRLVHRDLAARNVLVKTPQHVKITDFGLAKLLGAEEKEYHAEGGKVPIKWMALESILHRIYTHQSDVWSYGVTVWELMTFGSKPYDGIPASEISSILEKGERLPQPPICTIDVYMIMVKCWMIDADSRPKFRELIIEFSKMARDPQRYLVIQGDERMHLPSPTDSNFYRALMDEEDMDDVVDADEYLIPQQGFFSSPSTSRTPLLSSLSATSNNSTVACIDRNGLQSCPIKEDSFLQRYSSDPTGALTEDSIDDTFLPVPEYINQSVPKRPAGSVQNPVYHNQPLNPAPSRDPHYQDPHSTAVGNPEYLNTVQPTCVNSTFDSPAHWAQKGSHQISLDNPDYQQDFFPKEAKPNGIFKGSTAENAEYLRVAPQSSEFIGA
Fibroblast growth factor 10 (Homo sapiens), sequence (O15520 whole entry, looked up): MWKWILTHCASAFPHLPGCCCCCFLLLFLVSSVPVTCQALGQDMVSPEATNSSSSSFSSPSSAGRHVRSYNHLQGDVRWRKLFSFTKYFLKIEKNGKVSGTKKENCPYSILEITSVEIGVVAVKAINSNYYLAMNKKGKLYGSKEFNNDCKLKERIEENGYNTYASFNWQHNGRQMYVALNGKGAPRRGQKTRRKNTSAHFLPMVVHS

As for `CC(CCN1CCc2nc(-c3ccccc3)c(-c3ccccc3)cc2C1)=NO[C@H](C)c1cn([C@@H]2COC[C@H]2O)nn1`, the composite z-score in test [1] is 1.1; in [2] it was -0.182; in test [3], -0.432; in test [5] it was 0.215; in test [6], 0.403; in test [7] it was 0.0515. The composite z-score in test [8] was 0.343; in [9], 0.0546; in test [10], 0.763; in test [11], 1.35; in [13], 0.0738; in test [14], -0.307. Further, the composite z-score in [15] is -0.46; in [16] it was -0.0685; in test [17], -0.0553; in test [18] it was -0.025; in test [19] it was 0.438; in [20], 0.872. Also, the z-score in test [4] was 0.611 (inactive); in test [12] it was -0.883.
As for `CC(C)CN1CCc2nc(-c3ccccc3)c3c(c2CC1)CO[C@@H](C)C3`, the composite z-score in test [1] was -0.232; in [2], 0.256; in [3] it was -0.469; in test [5] it was 0.515; in [6] it was 0.123; in test [7], 0.471. Besides, the composite z-score was 0.202 in test [8]; 0.718 in [9]; 0.157 in [10]; -0.749 in test [11]; 0.774 in [13]; -0.268 in [14]. Further, the composite z-score in [15] was -0.177; in test [16] it was 0.027; in test [17], 0.191; in test [18], -0.138; in test [19] it was 0.12; in test [20] it was 0.405. Also, the figures for the z-score in test [4] and in test [12] were 0.00565 (inactive) and -0.747, respectively.
Regarding `COc1cccc([C@@H]2Oc3ccc(Br)cc3C(=O)[C@H]2O)c1`, the composite z-score was 0.237 in test [1]; -0.257 in test [2]; -0.423 in [3]; 1.19 in test [5]; 0.101 in test [6]; 0.312 in [7]. For the same compound, the composite z-score is 0.892 in [8]; 0.221 in test [9]; 0.287 in test [10]; 0.0288 in test [11]; 0.171 in test [13]; 0.042 in test [14]. Also, the composite z-score is -0.246 in test [15]; -0.124 in test [16]; -0.243 in test [17]; -0.257 in test [18]; 0.43 in test [19]; 0.599 in [20]. Also, the values for the z-score in test [4] and in test [12] were -1.7 (inactive) and 3.55, respectively.
Take `O=C1[C@H]2[C@H]3[C@H](O)[C@H](O)CC(=NO[C@@H]4O[C@H](CO)[C@@H](O)[C@H](O)[C@H]4O)[C@@H]3CC[C@H]2C(=O)N1Cc1ccccc1`: the composite z-score in test [1] is 0.133; in [2], -0.195; in [3], -0.269; in [5] it was 0.503; in [6] it was -0.817; in test [7], 0.331. The composite z-score was -0.0746 in test [8]; -0.0034 in [9]; -1.43 in test [10]; 0.33 in test [11]; 0.792 in test [13]; -0.225 in test [14]. The composite z-score is -1.24 in test [15]; -0.136 in [16]; 0.225 in [17]; -0.433 in [18]; 0.392 in test [19]; -0.187 in [20]. In addition, the z-score in test [4] is -0.847 (inactive); in test [12], 0.506.
As to `C[C@H]1CC[C@@H](C(=O)O)N[C@@H]1c1ccc(C#CCN(C)C)cc1`, the composite z-score in test [1] is 0.785; in [2], -0.275; in test [3], -0.337; in test [5], 0.425; in [6], 0.429; in [7], 0.44. Moreover, the composite z-score in [8] was 0.481; in test [9], 0.33; in test [10] it was 0.222; in [11], -1.64; in test [13], 0.793; in test [14], -0.263. In addition, the composite z-score in test [15] is -0.51; in test [16], -0.152; in test [17] it was 0.148; in test [18], -0.126; in test [19] it was 0.109; in test [20], 0.783. For the same compound, the z-score in test [4] is -0.248 (inactive); in test [12] it was 0.848.
